HP1b binding inh = blocks HP1-beta chromodomain binding to methylated histone tails. P83916. AlphaScreen HP1-beta / biotin-H3K9me3 peptide binding. Potency, µM (titrated, usually from 114 µM), inactives show at the top dose activity change, negative = inhibition, most hits filed as inhibitors. actives 0.56% (n = 390,000). AID 540317; note: nearly all actives have a fitted effect of over 70% in size
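Compound inhibition of the preformed complex between 50 nM HP1-beta and 50 nM biotinylated H3K9me3 peptide was read by AlphaScreen. Buffer was PBS pH 7.4 with 0.01% Tween-20. Incubations ran 30 min at room temperature, with 10 ug/mL donor/acceptor beads.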
BAZ2B inh = BAZ2B (human) inhibition | Q9UIF8 | AlphaScreen BAZ2B-H3K14Ac peptide displacement | Potency, µM (series often up to 114 µM), without a hit: at the highest dose activity change, negative = inhibition, usual class: inhibitors | actives 4.4% (n = 360,000); note: % is set by controls: 0 for no effect and ±100 for the full control effect; nearly all actives have a fitted effect of over 60% in size
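AlphaScreen displacement of biotin-H3(5-23)K14Ac peptide (50 nM final) from BAZ2B (50 nM final) in PBS pH 7.4, 0.01% Tween-20; complex preformed 30 min RT, then compounds (top 110 uM) 30 min RT, beads 20 min dark.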
Sfp PPTase inh = inhibitors of Bacillus subtilis Sfp phosphopantetheinyl transferase | Q9F4F7 | actives 3.5% (n = 310,000) | AID 1490 | Biochemical Sfp PPTase activity, qHTS | Potency, µM, inactives show largest response in the series, negative = inhibition, most hits filed as inhibitors;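 note: the enzyme is Sfp with the accession as filed and its product quenches rhodamine fluorescence; 0% = enzyme reaction without inhibitor and -100% = no enzyme wells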
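With Hepes-Na pH 7.6 buffer containing 10 mM MgCl2, Sfp (15 nM) modified BHQ-2-YbbR (12.5 uM) using rhodamine-CoA (5 uM). Two reads 30 minutes apart at 525/598 nm yielded each well's rate.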
JMJD2A Tudor = JMJD2A Tudor domain (human) inhibition; O75164; AlphaScreen JMJD2A-Tudor / H3K4me3 peptide binding; Potency, µM (doses to about 114 µM), without a hit: at the top dose activity change, negative = inhibition, hits mostly inhibitors; actives 4.4% (n = 390,000); note: % is set by controls: 0 for no effect and ±100 for the full control effect; nearly all actives have a fitted effect of over 50% in size
L3MBTL1 block = inhibitors of human L3MBTL1. AlphaScreen L3MBTL1–H3K9me1 peptide binding. actives 0.66% (n = 230,000). Q9Y468. Potency, µM (doses to about 57.1 µM), without a hit: top-dose activity, negative = inhibition, actives largely listed as inhibitors; note: % is set by controls: 0 for no effect and ±100 for the full control effect; nearly all actives have a fitted effect of over 60% in size
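AlphaScreen assay: L3MBTL1 (50 nM final) was preincubated 30 min at room temperature with biotinylated H3(1-15)K9me1 peptide (75 nM final), then 30 min with library compounds; streptavidin donor and nickel chelate acceptor beads (10 ug/mL final) added, 30 min dark.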
G9a inh = blocks human histone lysine methyltransferase G9a; Q96KQ7; actives 8.8% (n = 350,000); G9a H3K9 monomethylation, AlphaScreen, 2 h; Potency, µM (titrated, usually from 102 µM), inactives show at the top dose activity, negative = inhibition, hits mostly inhibitors; note: % is set by controls: 0 for no effect and ±100 for the full control effect; nearly all actives have a fitted effect of over 75% in size
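G9a (20 nM) preincubated 15 min RT with compounds, then 500 nM biotinylated H3K9 peptide and 20 uM SAM added; 2 h RT reaction. Monomethyl-H3K9 product detected by AlphaScreen with anti-H3K9me1 antibody, streptavidin donor and anti-rabbit IgG acceptor beads.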
The depositor's hits bear a star; ? = inconclusive; · = no result given; ! = not active in a repeat; [ ] = another dose, or the depositor's remark. Shown are actives, neighbours in structure and some others; about 12% of the full set was active somewhere. Calls come from the whole dose curve; as a rule, active = well fitted curve in the direction sought with a large enough effect; inconclusive = small, poorly fitted or top-dose-only effect, or another doubt; inactive = no such curve, though single readings can be large; an effect the other way counts as inactive or inconclusive. Potency is the fitted concentration of half-maximal effect.

SMILES | HP1b binding inh | BAZ2B inh | Sfp PPTase inh | JMJD2A Tudor | L3MBTL1 block | G9a inh
NC(=O)c1cc(-c2ccccc2)nc(N2CCOCC2)n1 | 32% | -2% | 10% | 11% | 1% | 21%[59 µM]
CCCn1c(=O)[nH]c2nc(-c3ccc(S(=O)(=O)O)cc3)[nH]c2c1=O | · | · | 23% | · | · | ·
CCCCN1CC(O)C(O)C(O)C1CO (configuration not stated) | · | · | 2% | · | · | -2%[12.7 µM]
COc1cc(C2NC(C(=O)O)Cc3c2[nH]c2ccccc32)cc(OC)c1OC (configuration not stated) | -2% | 79µM* | 71µM*! | 56µM* | · | ?
CN(C)S(=O)(=O)c1cc(NC(=O)CN2CCN(c3ccccc3)CC2)ccc1Cl | -12% | -39% | 21% | -29% | -6% | 14%[59 µM]
O=C(NC1CCS(=O)(=O)C1)C1CCCCN1S(=O)(=O)c1ccc(Cl)cc1 (configuration not stated) | 18% | 3% | -22% | -16% | 2% | 28µM*
Cc1nc2nc(C)n(CCN3CCOCC3)c(=O)c2c(-c2cccc([N+](=O)[O-])c2)c1C(=O)CCCCCCCCCCN1CCC(c2ccccc2)(c2ccccc2)CC1 | 40µM* | · | · | 25µM* | · | ·
CCOC(=O)c1cccc(NC(=O)c2ccc3nc(CCc4ccccc4)oc3c2)c1 | 8%[57 µM] | -29% | · | -13% | · | -5%[59 µM]
COc1cc(C(c2c(C)[nH][nH]c2=O)c2c(C)[nH][nH]c2=O)cc(Cl)c1O | 21% | ? | 7% | 5% | · | 45µM*
Fc1ccccc1/C=N/n1c(COc2ccccc2)n[nH]c1=S | ? | ? | 56µM* | 32µM* | · | 2.2µM*
Cc1ccc(C2C(C#N)=C(N)Oc3n[nH]c(-c4ccccc4)c32)o1 (configuration not stated) | ? | ? | ? | 16µM* | · | 22µM*
CCCCNC(=S)NCc1ccc2c(c1)cc(C)n2C | -7% | 45µM* | 4% | ? | -3% | ?
CCC1=NN2C(=N)/C(=C\c3cccn3-c3ccc(OC)cc3)C(=O)N=C2S1 | -12% | 32µM* | -5% | 79µM* | -23% | ?
O=C(Nc1ccc(N2CCOCC2)cc1)c1cc2ccccc2o1 | 15% | -37% | -10% | -20% | -17% | -22%[12.7 µM]
COc1ccc(N(C(=O)c2cccc(C)c2)S(=O)(=O)c2ccc3c(c2)n(C)c(=O)n3C)cc1 | -1% | ? | · | -24% | · | ?
Nc1c(-c2ccc3c(c2)OCCO3)oc2ccccc2c1=O | 45% | 34% | -6% | 30%[57.1 µM] | · | 50µM*
COc1ccc2c(c1)S/C(=C\C(=O)c1ccncc1)N2C | 41% | · | 8.9µM* | 1% | -6% | ?
O=C(NNC(=O)c1cc2ccccc2o1)c1ccc(F)cc1 | 25% | -4% | · | -6% | 9% | -8%[0.501 µM]
Cc1cc(NC(=S)Nc2ccccc2)ccc1Br | 6% | -30% | 1% | -11% | -3% | 22%[0.501 µM]
O=C(Nc1cc(-c2nc3ccccc3o2)ccc1Cl)c1ccc(Br)o1 | 12% | 2% | · | 3% | · | 4%[59 µM]
COc1ccc(/C=N/NC(=O)c2cccnc2)cc1Cn1nc([N+](=O)[O-])c(Br)c1C | · | -24% | 3% | · | -9% | 50µM*
Cc1ccc(-n2c(Cn3nc(C(F)F)cc3C(F)F)n[nH]c2=S)cc1 | 6% | 3% | 13% | 79µM* | · | 1.1µM*
CCOC(=O)c1ccccc1NC(=O)CSc1ncc(CO)n1Cc1ccc(C)cc1 | -7%[57 µM] | -30% | · | -26% | · | -37%[59 µM]
COCCCNc1ncnc2c1cnn2-c1ccc(F)cc1 | 10% | -2% | · | 1% | · | 16%[59 µM]
CSc1nsc(/C=C/Nc2ccc(Cl)cc2)c1C#N | 11% | ? | -3% | -29% | -8% | -18%[12.7 µM]
SMILES | HP1b binding inh | BAZ2B inh | Sfp PPTase inh | JMJD2A Tudor | L3MBTL1 block | G9a inh
O=C(c1ccc(N2CCCCC2)c([N+](=O)[O-])c1)N1CCOCC1 | 8% | 7% | 12% | -18% | -2% | 6%[59 µM]
CCCC[n+]1ccn(-c2nc3ccccc3nc2[N-]S(=O)(=O)c2ccc(Br)cc2)c1 | 43% | -23% | -1% | ? | 1% | ·
CCOC(=O)CSc1nc2ccc(NC(=O)c3ccccc3)cc2s1 | 48% | -3% | · | -5% | · | ?
Cc1nc(NCc2ccccc2)c2nc(-c3ccccc3)n(CCCN3CCCCC3C)c2n1 (configuration not stated) | · | · | 5% | · | · | ·
COC(=O)c1ccc(CSc2c(C(C)C)cnc3c2c(=O)n(C)c(=O)n3C)cc1 | 17%[57 µM] | -3% | · | -1% | · | -43%[59 µM]
O=C(O)c1cc(-c2ccc(-c3ccc(F)cc3)o2)nc2ccccc12 | 35% | ? | 3.5µM* | 0% | · | -101%[59 µM]
COc1ccc(NC2CCCN(C(=O)COc3ccc(Cl)cc3C)C2)cc1OC (configuration not stated) | -38% | ? | 6% | ? | · | 50µM*
c1ccc(C2CSc3ccccc3N2)cc1 (configuration not stated) | -12% | ? | 56µM* | ? | · | 8.9µM*
O=[N+]([O-])c1ccc(CN2CCN(c3ccc([N+](=O)[O-])cc3)CC2)cc1 | 50µM* | 25µM* | -28% | 3.2µM* | · | 13µM*
COc1ccc(-c2c(N)n[nH]c2C)cc1OC | 48% | -14% | 15% | 0% | 1% | ·
CCOc1ccc(N2CSC3=C(C#N)C(c4ccco4)CC(=O)N3C2)cc1 (configuration not stated) | 4% | 45µM* | 3.2µM* | -8% | · | 1.8µM*
CN1OC[C@@H]2CN(Cc3cc(Cl)cc(Cl)c3)[C@H](c3cccc(Oc4ccccc4)c3)C[C@@H]21 | -2% | · | · | 89µM* | · | ·
O/C(=C\c1nc2ccccc2[nH]1)c1cccs1 | -3%[57 µM] | -30% | -12% | -29% | · | 25µM*
Cc1ccc(CNC(=O)c2cccn2-c2nnc(N3CCCCC3)s2)cc1 | 23% | -20% | · | -26% | · | 3%[59 µM]
Nc1ccc(N2CCCCC2)c(Cl)c1 | -32% | -26% | 17% | -34% | -4% | 45µM*
O=C(N/N=C/c1cccnc1)c1ccc([N+](=O)[O-])cc1Cl | 15% | 14% | 4% | -15% | 12% | -11%
O=c1c2sccc2[nH]c(=S)n1-c1ccccc1 | 25% | -17% | 79µM* | 5.6µM* | -2% | ?
CSc1nnc(CNC(=O)C23CC4CC(CC(C4)C2)C3)n1Cc1ccccc1 | 16% | -6% | 13% | 9% | 2% | 4%
Cc1nc2sc(C(c3ccco3)N3CCN(c4ccccc4F)CC3)c(O)n2n1 (configuration not stated) | 10% | -30% | -9% | -18% | -1% | 45µM*

Screening results as filed in PubChem.
